In the library only some 19% were active in any assay of this set; here they are far more common.
RORgamma inh: qHTS for inhibitors of ROR gamma transcriptional activity; Potency, µM (top dose mostly 53.6 µM), most hits filed as inhibitors; AID 2551, 2010; hit rate 5.4% among 310,000; Drosophila S2 Gal4-RORgamma UAS-luciferase reporter, 20 h; Nuclear receptor ROR-gamma (Mus musculus), P51450; note: nearly all actives have a fitted effect of over 60% in size
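In this cell-based reporter format, copper sulfate (700 uM final) drives Gal4–ROR gamma fusion expression from a metallothionein promoter in Drosophila Schneider cells; compounds preincubated 1 hr, reporter read after 20 hr at ambient temperature.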
Gal4-VP16 FLuc: VP16 counterscreen qHTS for inhibitors of ROR gamma transcriptional activity. Drosophila S2 Gal4-VP16 UAS-luciferase, luminescence, 20 h. Potency, µM (doses to about 53.6 µM), actives largely listed as inhibitors. hit rate 3.5% among 310,000. AID 2546, 2010;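 note: Gal4-VP16 expression switched on by copper sulfate through the metallothionein promoter; nearly all actives have a fitted effect of over 50% in size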
TDP1 cell noCPT: qHTS for Inhibitors of human tyrosyl-DNA phosphodiesterase 1 (TDP1): qHTS in cells in absence of CPT | DT40 Tdp1-/- hTDP1 cells, no CPT, ATP luminescence, 48 h | Potency, µM (highest dose often 46.2 µM), actives largely listed as inhibitors | hit rate 15% among 420,000 | AID 686978, 2013; note: nearly all actives have a fitted effect of over 55% in size
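Chicken DT40 Tdp1-/- cells complemented with human TDP1, screened without camptothecin (DMSO vehicle only), 400 cells/well. Compounds pin-transferred, cells incubated at 37 °C for at least 48 hr. Growth read as ATP-dependent luminescence (CellTiter-Glo, 30 min at RT).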
DT40 TDP1 CPT: qHTS for Inhibitors of human tyrosyl-DNA phosphodiesterase 1 (TDP1): qHTS in cells in presence of CPT; chicken DT40 Tdp1-/-;hTDP1 cells + 20 nM CPT, ATP luminescence, 48 h; Potency, µM (titrated, usually from 46.2 µM), actives largely listed as inhibitors; hit rate 12% among 420,000; note: nearly all actives have a fitted effect of over 55% in size
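Chicken DT40 Tdp1-/- cells stably complemented with human TDP1 were seeded at 400 cells/well in medium containing 20 nM camptothecin, exposed to pin-transferred compounds, and grown at 37 °C for at least 48 hr. Viability was read as ATP luminescence.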
TDP1 inh: qHTS Assay for Inhibitors of Tyrosyl-DNA Phosphodiesterase (TDP1). AID 485290, 2010. Tyrosyl-DNA phosphodiesterase 1 (Homo sapiens), Q9NUW8. recombinant TDP1, AlphaScreen DNA substrate cleavage. hit rate 0.28% among 350,000. Potency, µM (highest dose often 130 µM), actives largely listed as inhibitors; note: nearly all actives have a fitted effect of over 40% in size
Target sequence (Q9NUW8 whole entry, looked up): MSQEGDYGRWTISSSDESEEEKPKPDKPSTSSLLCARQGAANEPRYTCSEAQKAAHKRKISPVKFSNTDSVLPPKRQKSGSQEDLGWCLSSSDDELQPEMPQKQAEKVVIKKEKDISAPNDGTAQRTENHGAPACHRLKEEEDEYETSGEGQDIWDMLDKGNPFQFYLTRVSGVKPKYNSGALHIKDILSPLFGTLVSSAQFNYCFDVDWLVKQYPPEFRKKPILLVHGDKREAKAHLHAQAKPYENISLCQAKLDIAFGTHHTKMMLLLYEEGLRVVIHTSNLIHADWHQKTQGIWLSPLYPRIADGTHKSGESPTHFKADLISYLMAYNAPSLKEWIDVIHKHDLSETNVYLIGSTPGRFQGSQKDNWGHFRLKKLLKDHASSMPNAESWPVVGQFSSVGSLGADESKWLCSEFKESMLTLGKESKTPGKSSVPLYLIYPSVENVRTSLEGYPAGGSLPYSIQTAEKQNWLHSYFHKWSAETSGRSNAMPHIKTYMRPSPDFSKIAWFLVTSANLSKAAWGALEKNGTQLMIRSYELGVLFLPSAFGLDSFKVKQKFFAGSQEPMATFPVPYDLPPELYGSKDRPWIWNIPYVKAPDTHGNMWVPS
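Compounds were preincubated with Tdp1 (1 nM final) for 15 min at room temperature before substrate (15 nM final) started a 5 min reaction; beads (10 ug/ml final) were then added for 10 min before AlphaScreen detection.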
Numbers stand for hits; - = inactive; ? = inconclusive; . = no result given; ! = not confirmed by another sample; [ ] = remark or other dose. Calls come from the whole dose curve; as a rule, active = well fitted curve in the direction sought with a large enough effect; inconclusive = small, poorly fitted or top-dose-only effect, or another doubt; inactive = no such curve, though single readings can be large; an effect the other way counts as inactive or inconclusive.

SMILES	RORgamma inh	Gal4-VP16 FLuc	TDP1 cell noCPT	DT40 TDP1 CPT	TDP1 inh
Cc1cccc(NC(=O)N[C@@H]2N=C(c3ccccc3)c3ccccc3N(CC(=O)c3ccccc3C)C2=O)c1	-	-	.	.	-
CSc1ncc(/C=C2/C(=O)NC(=O)N(c3ccc(C)cc3)C2=O)cn1	?	-	-	-	-
CCOc1ccc(/C=C2/C(=O)NC(=O)N(CCc3ccc(F)cc3)C2=O)cc1	-	-	-	-	-
Cn1cccc1/C=C1/C(=O)NC(=S)N(Cc2ccc(F)cc2)C1=O	-	-	2.6µM	3.7µM	.
COc1cccc(/C=C/c2nc3ccccc3c(=O)n2-c2ccc(Cl)cc2)c1OC	.	.	?	15µM	-
Cc1nc(N2CCN(Cc3ccccc3)CC2)nc2c1C(=O)CC(C)C2 (centres undefined)	-	-	16µM	18µM	-
CCn1c(=O)oc2cc(NC(=O)CCl)ccc21	11µM	?	15µM	12µM	-
C[n+]1c(-c2ccccc2)cc(-c2ccc(Cl)cc2)cc1-c1ccccc1	-	-	2.06µM	3.66µM	-
N#C/C(=C\c1ccc(O)cc1)C(=O)O	-	-	-	-	-
CC(=NCCCn1ccnc1)c1c(O)n(C)c(=O)n(C)c1=O	-	-[0.365 µM]	-	-	-
C[C@@]12CC[C@@H]3c4ccc(O)cc4C[C@H](CCCCCCCCCS(=O)CCCC(F)(F)C(F)(F)F)[C@H]3[C@@H]1CC[C@@H]2O (some centres undefined)	-	-	12µM	-	-
NNC(=O)CN1C(=O)CN=C(c2ccccc2)c2cc(Br)ccc21	-	-	-	-	-
COC(=O)C1=C(c2ccc(-c3ccccc3)c(F)c2)C[C@@H]2CC[C@H]1N2C(=O)NC1CC1	.	.	9.2µM	4.11µM	-
O=C(COc1ccc2ccccc2c1)N1CCN(CC2CC3C=CC2C3)CC1 (centres undefined)	-	-	18µM	18µM	-
CCn1ccnc1CN1CCCC(C(=O)c2cc(C)c(OC)c(C)c2)C1 (centres undefined)	2.5µM	11µM	21µM	?	-
COc1ccc(OC)c(C(O)C(C)N)c1 (centres undefined)	-	-	-	-	-
Cc1cccc(CCNCc2cc3cc(C)cc(C)c3[nH]c2=O)c1	-	-	-	?	.
COc1ccc(C(=O)Nc2nnc(S(=O)(=O)N(CC(C)C)c3ccc(C)cc3)s2)cc1OC	.	.	?	?	-
COC(=O)C1=C(c2ccc(Cl)c(C(F)(F)F)c2)C[C@@H]2CC[C@H]1N2C(=O)NCCOc1ccc(OC)cc1	.	.	?	?	-
CCCCC(=O)N/N=C/c1c(O)n(Cc2ccco2)c(=O)[nH]c1=O	?	-	-	-	-
O=P(Oc1ccccc1)(Oc1ccccc1)C(Nc1ccccc1)c1ccccc1 (centres undefined)	-	-	16µM	?	-
O=C1CN(O)C(c2ccccc2)=c2cc(Br)ccc2=N1	-	-	-	-	.
O=C1CN(C(=O)CN2CCCCC2)C(c2ccccc2)c2cc(Br)ccc2N1 (centres undefined)	-	-	-	-	-
c1ccc(N2CC3(CCNCC3)C2)cc1	-	-	?	?	.
CC(C)c1ccc2oc(-c3ccc(NC(=O)c4cc5ccccc5o4)cc3)nc2c1	.	.	?	-	-[12.3 µM]
SMILES	RORgamma inh	Gal4-VP16 FLuc	TDP1 cell noCPT	DT40 TDP1 CPT	TDP1 inh
O=C(CNC(=O)OCc1ccccc1)Nc1ccc(Br)cc1C(=O)c1ccccc1Cl	?	-	?	?	-
O=C(Nc1cccc2ccccc12)c1nn(C23CC4CC(CC(C4)C2)C3)cc1Br	-	?	16µM	23µM	-
CN(C(=O)CNC(=O)OCc1ccccc1)c1ccc(Br)cc1C(=O)c1ccccc1Cl	?	-	2.3µM	3.3µM	-
CC(C)[C@@]1(NC(=O)[C@H]2CC3c4cccc5[nH]cc(c45)C[C@H]3N(C)C2)O[C@@]2(O)C3CCCN3C(=O)[C@@H](Cc3ccccc3)N2C1=O (some centres undefined)	-[10 µM]	-	14.6µM	14.6µM	-
Cc1ccc(OP(=O)(O)Oc2ccc(C)cc2)cc1	.	.	-	-	.
CCOC(=O)c1ccc(-[n+]2c(-c3ccccc3)cc(-c3ccccc3)cc2-c2ccccc2)cc1	.	.	0.73µM	1µM	-
CCOP(=O)(OCC)C1(O)C(=O)Nc2ccccc21 (centres undefined)	-	?	-	-	-
COC(=O)NC(=C(Cl)Cl)P(=O)(c1ccccc1)c1ccccc1	-	-	-	-	.
C=C(C)[C@@H]1CC[C@]2(C(=O)O)CC[C@]3(C)C(CCC4[C@@]5(C)CC[C@H](O)C(C)(C)C5CC[C@]43C)C12 (some centres undefined)	3.2µM	-	7.3µM	6.5µM	.
COC(=O)NC(=S)Nc1ccccc1NC(=S)NC(=O)OC	?	-	?	21µM!	-
CC(C)c1ccc(-n2c(O)c(/C=N/NC(=O)c3ccccc3O)c(=O)[nH]c2=S)cc1	0.32µM	4.5µM	-	-	.
O=S(=O)(NC1CCCC1)OCC(Cl)(Cl)Cl	-	-	-	-	.
O=C(CF)N(O)c1ccc(C=Cc2ccccc2)cc1	.	.	0.026µM	0.13µM	.
CC(C)(C)NS(=O)(=O)c1ccc(OCC(=O)N2CCN(Cc3ccccc3)CC2)cc1	-	?	?	?	-
Oc1ccc(/C=N/NP(=S)(c2ccccc2)c2ccccc2)cc1	-	-	-	-	-
CN1CCc2nc3sc(C#N)c(N)c3c(-c3cccs3)c2C1	-	-	21µM	?	-
COc1ccc(CCN)cc1OC	-	-	-	-	.
CCN(C[C@H]1N[C@@](C)(C(=O)OC)[C@H]2C(=O)N(Cc3ccccc3)C(=O)[C@@H]12)C(=O)Nc1ccc(C)cc1	.	.	?	-	-
CCOC(=O)N1CCN(C(=O)c2ccc3c(=O)n(CCC4=CCCCC4)c(=S)[nH]c3c2)CC1	-	14µM	?	?	-
CC(=O)Nc1ccc(N=Cc2c(O)n(Cc3ccco3)c(=O)[nH]c2=O)cc1	?	-	-	-	18µM
COc1ccc(CN2CCN(C(=O)COc3ccccc3)CC2)c(OC)c1	.	.	?	-	.
COc1ccc(-c2cc(=NCC(=O)O)c3ccccc3o2)cc1	-	-	?	?	.
CC1=CCCC2C1(C)CCC(C)C2(C)CC/C(C)=C/C[n+]1cn(C)c2c(N)ncnc21 (centres undefined)	-	-	?	?	-
COc1ccc(OCC(=O)N2CCN(Cc3c[nH]c4ccccc34)CC2)cc1	-	-	3.7µM	1.6µM	-
C=CCNC(=S)N1Cc2ccccc2-n2nncc2C1	.	.	-	-	.
COc1ccc(OC)c(-n2c(O)c(C=Nc3c(C)n(C)n(-c4ccccc4)c3=O)c(=O)[nH]c2=O)c1	-	-	-	-	-
CCN(C(=O)COC(=O)c1cc(C)n(C2CC2)c1C)c1ccccc1	.	.	?	?	-
O=C(c1ccc(C(F)(F)F)cc1)C1CCCN(C2CCSCC2)C1 (centres undefined)	-	-	?	?	-

Bioassay records: PubChem, National Center for Advancing Translational Sciences (NCATS)
